# From PubChem BioAssay (Tox21)
# Several values for one entry are separate records, joined by “and”; a condition that tells them apart may be missing. Equal values may be shown once. Records with an inconclusive call do not appear. A call without a number means that no potency is given here. Where a structure was tested more than once in an assay, its records may differ in their call. Activity calls are given as the source filed them. Unless noted, calls come from the whole dose curve; as a rule, active = well fitted curve in the direction sought with a large enough effect in the repeat runs; inconclusive = weak or mixed curves; inactive = no such curve, though single readings can be large; an effect the other way counts as inactive or inconclusive.
# Key:
# [1] = qHTS assay to identify small molecule agonists of the hypoxia (HIF-1) signaling pathway - cell viability counter screen (AID 1224844; calls by dose curve; note: nearly all actives have a fitted effect of over 50% in size)
# Method in brief: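 HRE-bla ME-180 cells, 2,000/well in 0.5% dialyzed FBS medium, treated 17 h at 37C with compounds. Viability read in the same wells as the bla reporter, by CellTiter-Glo luminescence after 30 min at room temperature.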
# [2] = qHTS assay to identify small molecule agonists of H2AX (AID 1224845; active = well fitted activation curve with a large enough effect in the signal ratio in the repeat runs, not every such curve was filed as active; the % refers to the signal ratio)
# Method in brief: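 Wild-type CHO-K1 cells plated overnight, then exposed 3 hr at 37C to compounds at 15 concentrations (0.76% DMSO). Lysed, then HTRF anti-pH2AX(S139)-cryptate/anti-H2AX-d2 detection after 24 hr at room temperature; emissions 665 and 620 nm.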
# [3] = qHTS assay to identify small molecule agonists of the hypoxia (HIF-1) signaling pathway (AID 1224846; active = well fitted activation curve with a large enough effect in the signal ratio in the repeat runs, not every such curve was filed as active; the % refers to the signal ratio)
# Method in brief: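 HRE-bla ME-180 beta-lactamase reporter cells in medium with 0.5% dialyzed FBS, pre-incubated 5 h then exposed to compounds 17 h at 37C, 5% CO2; reporter induction read with CCF4-AM FRET substrate.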
# [4] = qHTS assay to identify small molecule agonists of H2AX - cell viability counter screen (AID 1224847; calls by dose curve; note: top concentration of the series differs between compounds; nearly all actives have a fitted effect of over 30% in size)
# Method in brief: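 CHO-K1 cells plated overnight at 37C, then exposed 3 h at 37C to compounds at 15 concentrations (0.76% DMSO final). Viability by CellTiter-Glo luminescence after 30 min at room temperature.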
# [5] = qHTS RealTime-Glo MT Cell Viability Assay in HEK293 cells - 32 hour (AID 1224868); note: nearly all actives have a fitted effect of over 50% in size; note: potency is the fitted concentration of half-maximal effect
# Method in brief: (§1)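 Homogeneous bioluminescent viability format in HEK293 cells (600 cells/well). Following 5 h at 37 C/5% CO2, 23 nL compound was pintooled; the signal was measured repeatedly during 40 h incubation.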
# [6] = A CellTox Green Cytotoxicity Assay to monitor cytotoxicity in HEK293 cells - 0 hour (AID 1224869); note: nearly all actives have a fitted effect of over 50% in size
# Method in brief: (§2)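 HEK293 cells, 600/well, were preincubated 5 hours and then exposed to compounds at 37 C for up to 40 hours. A cell-impermeant cyanine dye staining dead-cell DNA was read by fluorescence at 0, 8, 16, 24, 32 and 40 h time points.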
# [7] = qHTS RealTime-Glo MT Cell Viability Assay in HepG2 cells - 40 hour (AID 1224870); note: nearly all actives have a fitted effect of over 50% in size; note: potency is the fitted concentration of half-maximal effect
# Method in brief: (§3)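 HepG2 cells mixed with RealTime-Glo MT reagents (NanoLuc plus cell-permeant prosubstrate) were seeded at 600 cells/well, incubated 5 h at 37 C/5% CO2, then pinned with compounds in DMSO; nonlytic luminescence tracked viability during 40 h treatment.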
# [8] = A CellTox Green Cytotoxicity Assay to monitor cytotoxicity in HEK293 cells - 40 hour (AID 1224871); note: nearly all actives have a fitted effect of over 45% in size; note: potency is the fitted concentration of half-maximal effect
# Method in brief: as §2
# [9] = qHTS RealTime-Glo MT Cell Viability Assay in HEK293 cells - 16 hour (AID 1224872); note: nearly all actives have a fitted effect of over 50% in size; note: potency is the fitted concentration of half-maximal effect
# Method in brief: as §1
# [10] = qHTS RealTime-Glo MT Cell Viability Assay in HepG2 cells - 8 hour (AID 1224873); note: nearly all actives have a fitted effect of over 55% in size
# Method in brief: as §3
# [11] = qHTS RealTime-Glo MT Cell Viability Assay in HEK293 cells - 40 hour (AID 1224874); settings: RealTime-Glo luminescence; max response: stronger effect = lower value; note: nearly all actives have a fitted effect of over 50% in size; note: potency is the fitted concentration of half-maximal effect
# Method in brief: (§4)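 600 cells/well were plated with the nonlytic NanoLuc/prosubstrate reagent, pre-incubated 5 h, then given 23 nL of compound in DMSO. Incubation at 37 C for 40 h, with luminescence from viable-cell-reduced substrate read repeatedly from 0 h.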
# [12] = A CellTox Green Cytotoxicity Assay to monitor cytotoxicity in HepG2 cells - 16 hour (AID 1224876); note: nearly all actives have a fitted effect of over 45% in size; note: potency is the fitted concentration of half-maximal effect
# Method in brief: (§5)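 HepG2 cells, 600/well, preincubated 5 h with CellTox Green dye, then exposed to Tox21 compounds in DMSO at 37 C for up to 40 h. Dead-cell DNA fluorescence read at the indicated time point.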
# [13] = qHTS RealTime-Glo MT Cell Viability Assay in HepG2 cells - 32 hour (AID 1224877); note: nearly all actives have a fitted effect of over 55% in size; note: potency is the fitted concentration of half-maximal effect
# Method in brief: (§6)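 Cell number in HepG2 cultures estimated from NanoLuc luminescence generated by metabolic reduction of a prosubstrate by living cells. The homogeneous, nonlytic format allowed repeated reads at 0, 8, 16, 24, 32 and 40 h of compound exposure.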
# [14] = qHTS assay to identify small molecule antagonists of the estrogen related receptor (ERR) signaling pathway from Tox21 library (AID 1224848); note: nearly all actives have a fitted effect of over 50% in size; note: potency is the fitted concentration of half-maximal effect
# Method in brief: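 Screening used an ERR reporter line supplied by NTP, exposed for 18 h at 37 C to library compounds delivered in DMSO. Signal was luciferase luminescence developed with ONE-Glo at room temperature for 30 min.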
# [15] = qHTS assay to identify small molecule agonists of the estrogen related receptor (ERR) signaling pathway from Tox21 library (AID 1224849; calls by dose curve; note: nearly all actives have a fitted effect of over 15% in size); settings: ERR reporter cell line, ONE-Glo luciferase, 18 h
# Method in brief: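 ERR reporter cells (NTP line) pre-incubated 6 hours at 37 C, then exposed to compounds for 18 hours at 37 C. ONE-Glo luciferase luminescence was read after 30 minutes at room temperature.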
# [16] = qHTS RealTime-Glo MT Cell Viability Assay in HepG2 cells - 24 hour (AID 1224867); note: nearly all actives have a fitted effect of over 50% in size; note: potency is the fitted concentration of half-maximal effect
# Method in brief: as §6
# [17] = A CellTox Green Cytotoxicity Assay to monitor cytotoxicity in HEK293 cells - 24 hour (AID 1224875); note: nearly all actives have a fitted effect of over 45% in size
# Method in brief: as §2
# [18] = A CellTox Green Cytotoxicity Assay to monitor cytotoxicity in HepG2 cells - 24 hour (AID 1224878); note: nearly all actives have a fitted effect of over 45% in size; note: potency is the fitted concentration of half-maximal effect
# Method in brief: as §5
# [19] = A CellTox Green Cytotoxicity Assay to monitor cytotoxicity in HepG2 cells - 40 hour (AID 1224879); note: nearly all actives have a fitted effect of over 40% in size; note: potency is the fitted concentration of half-maximal effect
# Method in brief: as §5
# [20] = qHTS RealTime-Glo MT Cell Viability Assay in HEK293 cells - 0 hour (AID 1224880)
# Method in brief: as §4
structure (smiles),measurement,setting,value
COc1ccc(O)c(C(C)(C)C)c1,Potency,[1],inactive
same,Potency,[2],inactive
same,outcome,[3],inactive
same,Potency,[4],inactive
same,Potency,[5],inactive
same,Potency,[6],inactive
same,Potency,[7],inactive
same,Potency,[8],inactive
same,Potency,[9],inactive
same,Potency,[10],inactive
same,max response,[11],-6.92% (inactive) and 11.9% (inactive)
same,Potency,[12],inactive
same,Potency,[13],inactive
Cc1cccc(N=Nc2ccc(N(C)C)cc2)c1,Potency,[1],inactive
same,Potency,[2],inactive
same,outcome,[3],inactive
same,Potency,[14],inactive
same,"activity change, positive = activation",[15]; at 92.4 µM (top of the series),234% (active) and 86.9% (active)
same,Potency,[16],inactive
same,Potency,[6],inactive
same,Potency,[7],inactive
same,Potency,[8],inactive
same,Potency,[17],inactive
same,Potency,[12],inactive
same,Potency,[13],inactive
same,Potency,[18],inactive
same,Potency,[19],inactive
Cn1c(-c2ccccc2)cc(-c2ccccc2)[n+]1C,Potency,[1],inactive
same,Potency,[2],inactive
same,outcome,[3],inactive
same,Potency,[14],17.2 µM (active) and 21.7 µM (active)
same,"activity change, positive = activation",[15]; at 92.4 µM (top of the series),-54.1% (inactive) and -52.6% (inactive)
same,Potency,[16],inactive
same,Potency,[5],8.69 µM (active) and 24.5 µM (active)
same,Potency,[6],inactive
same,Potency,[7],inactive
same,Potency,[8],inactive
same,Potency,[10],inactive
same,Potency,[11],9.75 µM (active) and 21.9 µM (active)
same,Potency,[17],inactive
same,Potency,[13],inactive
same,Potency,[18],inactive
same,Potency,[19],inactive
same,Potency,[20],inactive
Cc1ccc([N+](=O)[O-])cc1,Potency,[1],inactive
same,Potency,[2],inactive
same,outcome,[3],inactive
same,Potency,[4],inactive
same,Potency,[5],inactive
same,Potency,[6],inactive
same,Potency,[7],inactive
same,Potency,[8],inactive
same,Potency,[9],inactive
same,max response,[11],7.21% (inactive) and 12.5% (inactive)
same,Potency,[17],inactive
same,Potency,[13],inactive
same,Potency,[18],inactive
same,Potency,[19],inactive
same,Potency,[20],inactive
CCCCOCCOC(C)=O,Potency,[1],inactive
same,Potency,[2],inactive
same,outcome,[3],inactive
same,Potency,[14],inactive
same,"activity change, positive = activation",[15]; at 92.4 µM (top of the series),1.87% (inactive) and 10.2% (inactive)
same,Potency,[16],inactive
same,Potency,[5],inactive
same,Potency,[6],inactive
same,Potency,[7],inactive
same,Potency,[8],inactive
same,Potency,[9],inactive
same,Potency,[10],inactive
same,max response,[11],4.03% (inactive) and 1.95% (inactive)
same,Potency,[13],inactive
same,Potency,[18],inactive
same,Potency,[19],inactive
same,Potency,[20],inactive
O=C1Nc2ccc(Cl)cc2C(c2ccccc2)=NC1O (stereo unspecified),Potency,[1],inactive
same,Potency,[2],inactive
same,outcome,[3],inactive
same,Potency,[14],inactive
same,"activity change, positive = activation",[15]; at 92.4 µM (top of the series),-20.3% (inactive) and -12.2% (inactive)
same,Potency,[16],inactive
same,Potency,[5],inactive
same,Potency,[6],inactive
same,Potency,[7],inactive
same,Potency,[8],inactive
same,Potency,[10],inactive
same,max response,[11],-19.7% (inactive)
same,Potency,[17],inactive
same,Potency,[13],inactive
same,Potency,[18],inactive
same,Potency,[19],inactive
O=C(O)CF,Potency,[1],inactive
same,Potency,[2],inactive
same,outcome,[3],inactive
same,Potency,[4],inactive
same,Potency,[16],inactive
same,Potency,[5],inactive
same,Potency,[6],inactive
same,Potency,[7],inactive
same,Potency,[8],inactive
same,Potency,[9],inactive
same,max response,[11],2.85% (inactive) and 14% (inactive)
same,Potency,[17],inactive
same,Potency,[12],inactive
same,Potency,[13],inactive
same,Potency,[18],inactive and 19.5 µM (active)
same,Potency,[19],inactive and 19.5 µM (active)
CC1CC(=O)O1 (stereo unspecified),Potency,[1],inactive
same,Potency,[2],inactive
same,outcome,[3],inactive
same,Potency,[4],inactive
same,Potency,[16],inactive
same,Potency,[5],inactive
same,Potency,[6],inactive
same,Potency,[7],inactive
same,Potency,[8],inactive
same,Potency,[9],inactive
same,max response,[11],4.47% (inactive) and -6.16% (inactive)
same,Potency,[13],inactive
same,Potency,[18],inactive
same,Potency,[19],inactive
same,Potency,[20],inactive
CCOP(=O)(O)OCC (tested in a mixture with another compound),Potency,[1],inactive
same,Potency,[2],inactive
same,outcome,[3],inactive
same,Potency,[16],inactive and 48.6 µM (active)
same,Potency,[5],inactive and 4.33 µM (active)
same,Potency,[6],inactive
same,Potency,[7],inactive and 43.3 µM (active)
same,Potency,[8],inactive and 24.3 µM (active)
same,Potency,[9],inactive and 24.3 µM (active)
same,Potency,[11],2.43 µM (active)
same,max response,[11],4.04% (inactive)
same,Potency,[12],inactive and 43.3 µM (active)
same,Potency,[13],inactive and 48.6 µM (active)
same,Potency,[18],inactive and 43.3 µM (active)
same,Potency,[19],inactive and 34.4 µM (active)
same,Potency,[20],inactive
CC(C)=CC1C(C(=O)OCN2C(=O)C3=C(CCCC3)C2=O)C1(C)C (stereo unspecified),Potency,[1],inactive
same,Potency,[2],inactive
same,outcome,[3],inactive
same,"activity change, positive = activation",[15]; at 42.5 µM (top of the series),-16.7% (inactive)
same,"activity change, positive = activation",[15]; at 92.4 µM (top of the series),-22.5% (inactive)
same,Potency,[5],inactive
same,Potency,[6],inactive
same,Potency,[7],inactive
same,Potency,[8],inactive
same,Potency,[9],inactive
same,max response,[11],2.99% (inactive)
same,Potency,[17],inactive
same,Potency,[13],inactive
same,Potency,[18],inactive
same,Potency,[19],inactive
same,Potency,[20],inactive
ClC(Cl)(Cl)c1ccccc1,Potency,[1],inactive
same,Potency,[2],inactive
same,outcome,[3],inactive
same,Potency,[4],inactive
same,Potency,[5],inactive
same,Potency,[6],inactive
same,Potency,[7],inactive
same,Potency,[8],inactive
same,Potency,[9],inactive
same,Potency,[10],inactive
same,max response,[11],8.54% (inactive) and -1.53% (inactive)
same,Potency,[12],inactive
same,Potency,[13],inactive
same,Potency,[18],inactive
same,Potency,[19],inactive
same,Potency,[20],inactive
